Consider 15 compounds from PubChem BioAssay.

For part of these data: Potency and affinity values are given separately. Calls of active or inactive are those of the source.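 The calls were made as follows, unless noted: active = primary screen active and over 50% activation in each of two duplicate runs; inactive = the rest.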

A word on the inhibition: it is how much of the control response was suppressed.

The test system of assay [1] is TRPC4 beta (transient receptor potential cation channel C4), mouse. Put plainly: activators of mouse TRPC4 channel, confirmation, cell-based, Fluo4 calcium, HEK293 TRPC4beta/mu-opioid, duplicates, 10 µM (AID 2426;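 active = fluorescence ratio normalized to control raised more than 50% in primary screen plus both repeat runs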;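 as to activation: percent rise of integrated ratio over buffer wells lacking compound which define 0%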). To be noted: Fluo4 calcium fluorescence, at 10 µM; active compounds read high.
The subject of assay [2] is transient receptor potential cation channel C4 beta (TRPC4), mouse. The assay is described as follows: activators of mouse TRPC4 channel, confirmation, cell-based, second round, Fluo4, HEK293 TRPC4beta/mu-opioid, 1 µM (AID 2461). Conditions: Fluo4 calcium fluorescence, at 1 µM; active compounds read high.
In assay [3] the test system is TRPC4 (transient receptor potential cation channel C4 beta), mouse. Put plainly: positive allosteric modulators of mouse TRPC4, confirmation, cell-based, second round, Fluo-4, HEK293 TRPC4beta/mu-opioid, 1 µM (AID 2554;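 active = primary screen hit whose fluorescence ratio, in both repeats, exceeds the weak agonist control mean by 3 SD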). To be noted: DAMGO EC20, Fluo-4 calcium flux, at 1 µM; active compounds read high.
Assay [4] deals with TRPC4 beta (transient receptor potential cation channel C4), mouse. The assay is described as follows: positive allosteric modulators of mouse TRPC4, confirmation, cell-based, Fluo-4, HEK293 TRPC4beta/mu-opioid (AID 2555;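 active = primary screen hit whose calcium fluorescence ratio, in both repeats, exceeds the weak agonist control mean by 3 SD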). To be noted: DAMGO EC20, Fluo-4 calcium flux, at 10 µM; active compounds read high.
Assay [5] addresses Short transient receptor potential channel 4 (Mus musculus) (UniProt Q9QUQ5). The assay is described as follows: inhibitors of mouse TRPC4 channel, confirmation, cell-based, Fluo4, HEK293 TRPC4beta/mu-opioid (AID 2636;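 active = calcium signal cut by more than 3 SD below the full-agonist control yet still positive, in both repeats and the earlier primary screen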). Conditions: DAMGO, Fluo4 calcium flux, at 10 µM; active compounds read high. For orientation: Calcium assays in cells follow changes in intracellular calcium, usually with a dye or a luminescent sensor.

For assay [6] the target is unchanged. The assay is described as follows: inhibitors of mouse TRPC4 channel, confirmation, cell-based, second round, Fluo4, HEK293 TRPC4beta/mu-opioid, 1 µM (AID 2637;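 active = calcium signal ratio cut to more than 3 SD under the fully stimulated control mean yet still positive, in both repeats and the primary screen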;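 as to inhibition: percent of integrated ratio relative to wells lacking test compound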). Conditions: Fluo4 calcium flux, DAMGO, at 1 µM; active compounds read high.
Assay [7] has the same target. Put plainly: mouse TRPC4 channel activators, dose response, cell-based, HEK293 TRPC4/mu-opioid, Fluo-4 calcium (AID 434937;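 active = primary screen activator hit with a dose response curve and TRPC4 channel activation at any tested dose; inactive = no activation, no dose response, or not a primary hit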).
For assay [8] the target is unchanged. Put plainly: TRPC4 positive allosteric modulators, dose response, cell-based, HEK293 TRPC4/mu-opioid, Fluo-4 calcium, EC20 DAMGO (AID 434941;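 active = earlier screen potentiator hit that boosts the TRPC4 ion channel at some dose, with a dose response; inactive = no potentiation, no dose response, or not a prior hit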;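 also: calcium entry triggered by an EC20 dose of DAMGO at the co-expressed mu-opioid receptor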).
Assay [9] has as its target Short transient receptor potential channel 6 (Mus musculus) (UniProt Q61143). The assay is described as follows: inhibition of mouse TRPC6 channel, confirmation, selectivity assay for TRPC4 inhibitor project, cell-based, HEK293, membrane potential dye, duplicate (AID 434948;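 active = active in primary screen and both duplicates, each dropping signal beyond three positive-control SD with fluorescence still positive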). Conditions: HEK293 TRPC6, membrane potential dye fluorescence, at 10 µM, stimulated with maximal-effect acetylcholine; active compounds read high.

Assay [10] has the same target. The assay is described as follows: activation of mouse TRPC6 channel, confirmation, selectivity assay for TRPC4 activator project, cell-based, HEK293, membrane potential dye, duplicate (AID 434950;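 active = membrane potential signal rise above negative control mean plus 3 SD in both duplicates, also active in the earlier TRPC4 screen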). Conditions: HEK293 TRPC6, membrane potential fluorescence, at 10 µM; active compounds read high.
The target is the same in assay [11]. The assay is described as follows: TRPC6 potentiation by TRPC4 potentiator hits, confirmation, selectivity assay for TRPC4 potentiator project, HEK293 cells, membrane potential dye, duplicate (AID 434952;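 active = compound raising the membrane signal above positive-control mean plus 3 SD in both repeats, and a primary screen hit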). Conditions: HEK293 TRPC6, membrane potential dye fluorescence, at 10 µM, maximal acetylcholine added after compound; active compounds read high.
Assay [12] has as its target Short transient receptor potential channel 4 (Mus musculus) (UniProt Q9QUQ5). Put plainly: calcium flux activators in TRPC4/5HT1a cells, counter-screen for TRPC4 activator project, cell-based, second counter screen, HEK293 TRPC4/5HT1a, Fluo-4 (AID 434977;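 active = calcium signal rise above buffer-control mean plus 5 SD in both duplicates, and also a hit in the primary screen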). To be noted: Fluo-4 calcium flux, at 10 µM; active compounds read high.
The nature of assay [13]: calcium flux inhibitors in TRPC4/5HT1a cells, confirmation, counter-screen for TRPC4 inhibitor project, cell-based, second counter screen, HEK293 TRPC4/5HT1a, Fluo-4 (AID 434978;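 active = primary screen active whose calcium signal fell more than 3 SD beyond the full-serotonin control mean in both duplicate plates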;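 as to outcome: serotonin given first at submaximal then at maximal dose after compound preincubation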). Conditions: Fluo-4 calcium flux, at 10 µM, serotonin added to trigger calcium flux; active compounds read high.
In assay [14] the test system is TRPC4 (mouse), co-expressed with 5HT1a in HEK293. The assay is described as follows: calcium flux potentiators in TRPC4/5HT1a cells, confirmation, counter-screen for TRPC4 potentiator project, cell-based, second counter screen, HEK293 TRPC4/5HT1a, Fluo-4 (AID 434979;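 active = signal rise over 3 SD above mean of control wells given weak agonist, in both repeats and first screen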). To be noted: Fluo-4 calcium flux, at 10 µM, serotonin added at its EC20 dose; active compounds read high.

Assay [15] in a line: calcium flux activation in mu-opioid HEK293 cells, confirmation, counter-screen for TRPC4 activator project, cell-based, HEK293 mu-opioid receptor line (AID 449723;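 active = hit in primary screen, with calcium signal over 5 SD above buffer well mean in both duplicates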;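 also: counter screen cells carry the mu-opioid receptor alone and lack TRPC4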). Conditions: Fluo-4 calcium fluorescence, at 10 µM; active compounds read high.
Assay [16] is described as follows: calcium flux enhancement in mu-opioid HEK293 cells, confirmation, counter-screen for TRPC4 allosteric potentiator project, cell-based, HEK293 mu-opioid receptor line (AID 449724;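 active = calcium signal rise more than 3 SD above the low-dose agonist control mean, in both duplicate plates and the primary screen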;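 also: HEK293 cells carrying mu-opioid receptor only with no TRPC4 channel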). Conditions: Fluo-4 calcium flux, at 10 µM, compound added before EC20 DAMGO stimulus; active compounds read high.

Chain of Short transient receptor potential channel 4 (Mus musculus) (Q9QUQ5 whole entry, looked up): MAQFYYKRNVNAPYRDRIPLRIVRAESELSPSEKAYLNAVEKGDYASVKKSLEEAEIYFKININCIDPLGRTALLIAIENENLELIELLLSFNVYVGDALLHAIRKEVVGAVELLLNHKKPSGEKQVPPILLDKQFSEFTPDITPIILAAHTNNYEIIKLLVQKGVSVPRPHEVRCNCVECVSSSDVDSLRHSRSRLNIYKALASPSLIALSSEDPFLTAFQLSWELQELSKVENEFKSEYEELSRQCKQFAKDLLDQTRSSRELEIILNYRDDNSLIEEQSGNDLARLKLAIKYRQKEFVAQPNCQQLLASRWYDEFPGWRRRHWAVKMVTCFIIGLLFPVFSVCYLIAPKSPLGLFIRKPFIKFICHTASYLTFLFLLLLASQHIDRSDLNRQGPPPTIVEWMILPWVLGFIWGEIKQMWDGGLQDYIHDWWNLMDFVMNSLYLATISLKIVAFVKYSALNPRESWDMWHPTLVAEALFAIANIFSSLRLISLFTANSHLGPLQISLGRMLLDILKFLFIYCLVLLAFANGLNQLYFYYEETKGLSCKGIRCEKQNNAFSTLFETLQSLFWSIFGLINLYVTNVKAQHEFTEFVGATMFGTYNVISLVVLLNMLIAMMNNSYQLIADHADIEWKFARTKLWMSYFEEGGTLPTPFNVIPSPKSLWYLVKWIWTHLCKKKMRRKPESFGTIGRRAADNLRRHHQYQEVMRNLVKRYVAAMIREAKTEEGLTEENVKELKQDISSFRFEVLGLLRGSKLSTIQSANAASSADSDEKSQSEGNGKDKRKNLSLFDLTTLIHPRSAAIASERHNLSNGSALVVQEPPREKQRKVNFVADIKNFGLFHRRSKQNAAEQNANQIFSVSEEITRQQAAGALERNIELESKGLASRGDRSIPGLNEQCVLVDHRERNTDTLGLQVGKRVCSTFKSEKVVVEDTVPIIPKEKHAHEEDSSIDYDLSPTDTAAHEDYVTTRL
Chain of Short transient receptor potential channel 6 (Mus musculus) (Q61143 whole entry, looked up): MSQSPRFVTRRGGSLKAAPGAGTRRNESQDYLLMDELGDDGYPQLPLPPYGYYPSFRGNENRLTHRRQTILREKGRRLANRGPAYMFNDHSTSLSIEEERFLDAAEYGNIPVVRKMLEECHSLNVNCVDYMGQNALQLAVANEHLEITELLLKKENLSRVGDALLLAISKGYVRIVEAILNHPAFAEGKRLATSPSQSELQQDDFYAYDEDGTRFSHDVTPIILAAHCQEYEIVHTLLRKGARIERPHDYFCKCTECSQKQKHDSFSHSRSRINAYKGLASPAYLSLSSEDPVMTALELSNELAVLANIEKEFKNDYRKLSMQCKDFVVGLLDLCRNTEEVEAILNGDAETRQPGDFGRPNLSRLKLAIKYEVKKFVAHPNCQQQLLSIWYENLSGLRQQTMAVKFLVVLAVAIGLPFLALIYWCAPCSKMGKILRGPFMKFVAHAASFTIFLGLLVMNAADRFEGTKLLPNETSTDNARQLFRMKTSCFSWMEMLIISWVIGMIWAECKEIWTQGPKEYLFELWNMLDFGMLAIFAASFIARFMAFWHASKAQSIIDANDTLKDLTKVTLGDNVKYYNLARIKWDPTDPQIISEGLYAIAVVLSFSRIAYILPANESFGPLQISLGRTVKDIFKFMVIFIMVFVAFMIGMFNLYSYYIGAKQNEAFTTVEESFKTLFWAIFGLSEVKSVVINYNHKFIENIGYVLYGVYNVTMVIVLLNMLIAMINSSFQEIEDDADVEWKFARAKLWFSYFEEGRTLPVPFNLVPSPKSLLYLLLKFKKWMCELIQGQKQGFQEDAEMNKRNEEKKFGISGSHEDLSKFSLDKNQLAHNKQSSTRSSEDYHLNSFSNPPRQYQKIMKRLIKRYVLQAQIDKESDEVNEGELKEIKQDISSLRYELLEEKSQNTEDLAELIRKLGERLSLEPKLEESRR

In the case of `CCn1c(=O)n(CCOC)c(=O)c2c3c(sc21)CCCC3`, the outcome in assay [1], in [2], in [3], in [4], in [7] and in [8] was inactive. The call in assay [9], in assay [10], in assay [11], in [12], in [14] and in [15] was inactive. The result in assay [16] was inactive. In addition, the inhibition was 91% (active) in assay [5], 58% (active) in assay [6] and 16.2% (active) in assay [13].
`CN(C)c1ccc([N+](=O)[O-])cc1C(=O)NCC(c1ccco1)N(C)C` (stereo not given): the result in assay [1], in assay [2], in [3], in assay [4], in assay [6] and in assay [7] was inactive. Besides, the outcome in [8], in assay [9], in assay [10], in assay [11], in assay [12] and in assay [13] was inactive. Moreover, the outcome in assay [14], in assay [15] and in [16] was inactive. Besides, in assay [5], the inhibition is 58% (active).
On to `N=c1sccn1CC(=O)Nc1ccccc1Oc1ccccc1`, for which the outcome in assay [1], in assay [2], in [3], in assay [4], in assay [7] and in assay [8] was inactive. The outcome in assay [10], in assay [11], in assay [12], in assay [14], in assay [15] and in assay [16] was inactive. The inhibition in assay [5] is 92% (active); in [6] it was 48% (active); in assay [9], 48% (active); in [13], 34.6% (active).
In the case of `CC(NC(=O)c1ccco1)C(c1cccs1)N1CCN(c2ccccc2)CC1` (stereo not given), the outcome in assay [1], in assay [2], in [3], in assay [4], in [7] and in [8] was inactive. The outcome in assay [9], in assay [10], in [11], in assay [12], in [13] and in assay [14] was inactive. Moreover, the outcome in assay [15] and in [16] was inactive. The inhibition in assay [5] is 98% (active); in [6], 51% (active).
On to `Cc1ccc(OCCn2c(C)nc3ccccc32)cc1`, for which the outcome in assay [1], in assay [2], in assay [3], in assay [4], in assay [7] and in assay [8] was inactive. In addition, the compound was called inactive in [9], in [10], in [11], in assay [12], in assay [14] and in [15]. For the same compound, the result in [16] was inactive. Further, the inhibition in assay [5] was 94% (active); in assay [6] it was 61% (active); in [13], 13% (active).
Regarding `CC(=O)N(c1ccc(Cl)cc1)c1c[nH]c2ccccc12`, the outcome in [1], in assay [2], in assay [3], in [4], in [6] and in assay [7] was inactive. In addition, the outcome in assay [8], in assay [9], in assay [10], in assay [11], in assay [12] and in assay [14] was inactive. In addition, the outcome in assay [15] and in assay [16] was inactive. Also, the inhibition in assay [5] was 94% (active); in assay [13], 22.3% (active).
For `COc1cc(/C=C2\SC(N3CCC(C)CC3)=NC2=O)ccc1O`, the result in assay [1], in assay [2], in [3], in assay [4], in assay [7] and in assay [8] was inactive. Further, the call in assay [9], in [10], in [11], in assay [12], in [14] and in assay [15] was inactive. Moreover, the result in assay [16] was inactive. Besides, the inhibition in assay [5] is 91% (active); in [6], 48% (active); in assay [13], 31.2% (active).
As to `CCN(CC)c1ncnc2scc(C3COc4ccccc4O3)c12` (stereo not given), the result in assay [1], in assay [2], in [3], in [4], in [6] and in assay [7] was inactive. Further, the outcome in assay [8], in assay [9], in [10], in assay [11], in [12] and in [14] was inactive. Moreover, the outcome in [15] and in [16] was inactive. In addition, the inhibition in assay [5] is 86% (active); in assay [13] it was 33% (active).
With `CNC(=S)N1CCN(C(c2ccccc2)c2ccccc2)CC1`, the activation in [1] is 223% (active). Moreover, the outcome in assay [2], in [3], in [4], in [6], in assay [7] and in [8] was inactive. Moreover, the compound was called inactive in [9], in assay [10], in assay [11], in assay [12], in assay [13] and in assay [14]. In addition, the outcome in assay [15] and in assay [16] was inactive. Moreover, the inhibition in assay [5] is 93% (active).
In the case of `CCOc1ccc(-c2cc(NC(=O)c3c(F)cccc3F)c(C(=O)O)s2)cc1`, the result in assay [1], in assay [2], in assay [3], in assay [4], in assay [7] and in assay [8] was inactive. In addition, the call in assay [9], in [10], in assay [11], in assay [12], in assay [14] and in assay [15] was inactive. For the same compound, the result in [16] was inactive. Further, the values for the inhibition in assay [5], in [6] and in [13] were 98% (active), 41% (active) and 6.94% (active), respectively.
On to `CCN(CC)c1nc2ccccc2c(N)c1-c1ccccc1`, for which the outcome in assay [1], in assay [2], in assay [3], in [4], in [6] and in assay [7] was inactive. The result in assay [8], in [10], in [11], in assay [12], in [14] and in [15] was inactive. In assay [16], the outcome was inactive. The figures for the inhibition in assay [5], in assay [9] and in assay [13] were 89% (active), 37.5% (active) and 33.1% (active), respectively.
In the case of `Cc1ccc(Nc2cc(C)nc3ccc(C)cc23)cc1`, the result in [1], in [2], in assay [3], in [4], in assay [5] and in [6] was inactive. Moreover, the outcome in assay [7], in assay [8], in [10], in assay [11], in assay [12] and in [14] was inactive. Further, the result in [15] and in assay [16] was inactive. For the same compound, the inhibition in assay [9] is 35% (active); in assay [13], 25.7% (active).
Regarding `CCOc1ccccc1N(CC)C(=O)c1nn(C)c2c1CSc1ccccc1-2`, the result in assay [1], in assay [2], in assay [3], in assay [4], in assay [7] and in [8] was inactive. Also, the result in [9], in assay [10], in assay [11], in [12], in [14] and in assay [15] was inactive. Moreover, the outcome in assay [16] was inactive. Also, the inhibition in [5] is 95% (active); in assay [6], 40% (active); in [13], 18.7% (active).
Turning to `C=CCN(CC(O)c1cccc([N+](=O)[O-])c1)C(C)CCc1ccccc1` (stereo not given), the outcome in assay [1], in [2], in [3], in assay [4], in assay [6] and in assay [7] was inactive. The result in [8], in [9], in [10], in [11], in assay [12] and in assay [14] was inactive. Also, the outcome in assay [15] and in assay [16] was inactive. In addition, the figures for the inhibition in assay [5] and in assay [13] were 79% (active) and 25.6% (active), respectively.
`OCC(Cc1ccccc1)NCc1ccccc1C(F)(F)F` (stereo not given): the outcome in assay [1], in [2], in assay [3], in [4], in assay [6] and in [7] was inactive. Further, the outcome in [8], in assay [9], in [10], in assay [11], in assay [12] and in [13] was inactive. Also, the outcome in assay [14], in assay [15] and in assay [16] was inactive. The inhibition in assay [5] is 60% (active).
